D3 antag = blocks the human D3 dopamine receptor | 2.5% of 360,000 active | P35462 | D3R cells, DiscoveRx beta-arrestin luminescence, antagonist mode; hits give low values | max response, negative = inhibition, % | AID 652054; in the data active means max response below about -50%; inconclusive means no clear call, values can overlap the other calls
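Cells plated overnight at 1500 cells/well, then exposed to library compounds with dopamine controls for 90 minutes at 37 degrees C. DiscoveRx reagent added for 30–60 minutes at room temperature; luminescence read, quantitative HTS format.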
B2AR arrestin = beta2AR (human) beta-arrestin recruitment activity; P07550; AID 492947; 0.02% of 330,000 active; Potency, µM (doses to about 46.1 µM), usual class: activators; beta-arrestin recruitment to beta2AR, cell-based reporter; further: nearly all actives have a fitted effect of over 65% in size
mIDH1 inhibitor = inhibitors of human mutant IDH1 R132H; O75874; IDH1-R132H enzyme, NADPH consumption, diaphorase/resazurin fluorescence; Potency, µM (series often up to 76.6 µM), most hits filed as inhibitors; 0.093% of 390,000 active; further: nearly all actives have a fitted effect of over 65% in size
Target sequence (O75874 whole entry R132H, stated change not applied): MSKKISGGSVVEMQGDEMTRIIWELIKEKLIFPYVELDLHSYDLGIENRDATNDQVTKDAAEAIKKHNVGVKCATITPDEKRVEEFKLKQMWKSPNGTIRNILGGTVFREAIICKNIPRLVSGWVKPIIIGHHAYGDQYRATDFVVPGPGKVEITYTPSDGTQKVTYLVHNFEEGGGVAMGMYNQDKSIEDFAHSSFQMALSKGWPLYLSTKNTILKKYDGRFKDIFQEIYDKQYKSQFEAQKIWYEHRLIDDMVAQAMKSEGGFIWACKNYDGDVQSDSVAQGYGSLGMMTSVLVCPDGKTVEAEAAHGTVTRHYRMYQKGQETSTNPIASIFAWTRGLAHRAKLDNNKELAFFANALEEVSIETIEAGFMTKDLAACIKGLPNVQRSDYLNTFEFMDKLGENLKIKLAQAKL
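IDH1-R132H (0.5 ug/mL dispensed) in pH 7.5 Tris buffer was preincubated 30 min with compound, then given a substrate mix of 0.016 mM NADPH and 2 mM alpha-KG for 80 min at room temperature; remaining NADPH was read by diaphorase/resazurin fluorescence.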
a7 integrin act = activators of alpha7 integrin expression for muscular dystrophy. alpha7betagal myoblasts, beta-gal FDG fluorescence, 48 h. Potency, µM (doses to about 38.3 µM), most hits filed as activators. 0.064% of 350,000 active; further: nearly all actives have a fitted effect of over 60% in size
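Alpha7betagal+/- myoblasts (passage 13) were plated 16-24 hr, then exposed to compounds (1:260 dilution of DMSO stock) for 48 hours at 37C. After MPER lysis, β-galactosidase reporter activity was read as FDG fluorescence (ex 480/em 540) after 30 minutes.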
D3 ag = activates the human D3 dopamine receptor; P35462; D3R DiscoveRx beta-arrestin cells, luminescence, 90 min; max activation, %; 0.58% of 410,000 active; AID 652048; in the data active means max activation above about 30%
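Agonist mode: compounds and dopamine controls were applied to plated cells for 90 min at 37 degrees C after an overnight attachment at 1500 cells/well. Luminescent read-out followed 30 - 60 minutes at room temperature with DiscoveRx detection reagent.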
Each line names hits and unclear results; the compound was inactive in the other large screens. Hits are enriched below; roughly 2.9% of the tested compounds scored in any of these assays. Unless noted, the call rests on the fitted dose curve; in most records, active means well fitted curve in the direction sought with a large enough effect; inconclusive means small, poorly fitted or top-dose-only effect, or another doubt; inactive means no such curve, though single readings can be large; an effect the other way counts as inactive or inconclusive.

CCCCN(CC)S(=O)(=O)c1ccc(C(=O)Nc2nnc(CSC)o2)cc1	D3 antag -83
Cc1ccc(OCCCC(=O)ON=C(N)c2ccccc2C)cc1	none
Cc1ccc(C)c(OCCOCCN2CCOCC2)c1	D3 antag -56
Cc1ccc(NC(=S)NC2CCN(Cc3ccccc3)CC2)cc1	D3 antag -61
O=C(NCc1ccccc1Cl)C(=O)NCC(c1cccs1)S(=O)(=O)c1cccs1 (configuration not stated)	none (no result: D3 antag, B2AR arrestin, a7 integrin act)
COc1ccc(-c2ccc(C(C)=O)cc2)cc1[C@H]1[C@@H]2C=CCC[C@@]2(C)C(=O)N1Cc1ccccc1	D3 antag inconclusive
O=C(Nc1ccc(Cl)c(C(F)(F)F)c1)c1ccncc1	none
c1cncc(-c2nnc(-c3cccnc3)nn2)c1	D3 antag inconclusive
CCOc1cc(Br)cc(C2NC(=O)c3c(sc4c3CCN(C)C4)N2)c1O (configuration not stated)	none (no result: D3 antag, B2AR arrestin, a7 integrin act)
CCCCN1CC(c2nc3ccccc3n2CCCCOc2c(C)cccc2C)CC1=O (configuration not stated)	none (no result: D3 antag, B2AR arrestin, a7 integrin act)
Cc1cccc(NC(=O)c2ccc([N+](=O)[O-])o2)n1	none
O=C(N/N=C/c1ccc(O)cc1O)C1CC1	D3 antag -92 (no result: B2AR arrestin)
CCCN1CCN(CCCNC(=O)C2CCCN(c3nc4ccc(OCC)cc4s3)C2)CC1 (configuration not stated)	none
Cn1c(-c2sccc2OCc2ccccc2)n[nH]c1=S	D3 antag -54
O=C(/C=C/c1ccc(OCCCF)cc1)NCc1ccc(Cl)cc1	D3 antag -70
CCOc1ccc(-c2nnn(CC(=O)c3ccc4c(c3)OCCO4)n2)cc1	D3 ag 37
Cc1ccc(-c2nc(C)c(CCNC(=O)c3cccs3)s2)cc1	none (no result: D3 antag, B2AR arrestin, a7 integrin act)
CC1(C)CC(=O)C(C(C#Cc2ccccc2)C2=C(O)CC(C)(C)CC2=O)=C(O)C1	none
CCN1CCN(CC(=O)N/N=C/c2cc(Br)cs2)CC1	D3 antag -53
CCCOc1ccc(CSc2ncn[nH]2)cc1	D3 antag -82
COc1ccc2c(c1)N(C[C@H](C)CN(C)C)c1ccccc1S2	D3 antag -106.4 (no result: B2AR arrestin, a7 integrin act)
Cc1ccc(NC(=O)C2CCN(c3cc(C)nc4c(-c5ccc(Cl)cc5)c(C)nn34)CC2)c(C)c1	none (no result: D3 antag, B2AR arrestin, a7 integrin act)
CCOC(=O)C1CCCN(c2nc3c(S(=O)(=O)c4ccc(Br)cc4)nnn3c3ccsc23)C1 (configuration not stated)	none (no result: D3 antag, B2AR arrestin, a7 integrin act)
CCCn1c(=O)c(-c2nc3ccccc3[nH]2)c(O)c2ccccc21	none
COc1ccc2nc(NC(=O)C3CCCN3S(=O)(=O)c3ccc(C)cc3)sc2c1 (configuration not stated)	D3 antag -71
FCCCOc1ccc(/C=N/OCc2ccc(Cl)cc2)cc1	none
CC(C)n1c(O)c(N=NC(=O)CNC(=O)Cc2ccc(Cl)cc2)c2ccccc21	none
Cc1cc(OCC(=O)NCC2CCC(C(=O)O)CC2)c2c(C)c(Cc3ccccc3)c(=O)oc2c1 (configuration not stated)	none
O=C(c1ccccc1)c1ccccc1C(=O)N1CCCC1	D3 antag -50.2 (no result: B2AR arrestin)
CC(C)Cn1c(SCc2nc3ccccc3c(=O)[nH]2)nc2ccccc2c1=O	D3 ag 46
COc1ccc(C2CC(=O)c3cc(-c4nc(-c5ccc(C)cc5)cs4)c(=O)[nH]c3C2)cc1 (configuration not stated)	none (no result: D3 antag, B2AR arrestin, a7 integrin act)
COc1cc2c(cc1OC(C)=O)C(=O)CCCC2	none (no result: B2AR arrestin, mIDH1 inhibitor, a7 integrin act)
CC(=O)c1ccc(-n2c(-c3cc(-c4ccco4)[nH]n3)n[nH]c2=S)cc1	D3 antag -84.0
COc1cccc(CN2C(=O)c3ccccc3Sc3ccc(C(=O)N(C)Cc4ccccc4)cc32)c1	none (no result: D3 antag, B2AR arrestin, a7 integrin act)
Cc1ccc(-c2nc(S(=O)(=O)c3ccc(C)cc3)c(SCC(=O)NC3CCCCC3)o2)cc1	none (no result: D3 antag, B2AR arrestin, a7 integrin act)
NC(=O)C1CCN(C2=C(Cl)C(=O)c3ccccc3C2=O)CC1	D3 antag -75
Cc1oc(-c2ccccc2Cl)nc1Cn1c(SCc2cccc(F)c2)nc2cccnc21	D3 ag 43.8 (no result: D3 antag, B2AR arrestin, a7 integrin act)
O=C(CCc1nc(-c2ccccc2F)no1)NC1CCN(Cc2ccccc2)CC1	D3 antag -51.1
O=C(O)C1CCCCC1C(=O)Nc1ccccc1F (configuration not stated)	D3 antag -50.7
CN1C(=O)N(CC(=O)N2CCN(S(=O)(=O)c3ccc4c(c3)CCC4)CC2)C(=O)C12CCCCC2	none
Cc1ccc(CN2CCSc3ccc(C(=O)NC4CCN(Cc5ccccc5)CC4)cc32)cc1	D3 antag -83
CCN(CC)S(=O)(=O)c1ccc2c(c1)N(CC(=O)Nc1ccc(F)cc1F)C(=O)C1CCCN21 (configuration not stated)	none (no result: D3 antag, B2AR arrestin, a7 integrin act)
CCN(CC)C(=O)C1CCCN(c2ccc([N+](=O)[O-])cc2/C=N/NC(=O)c2ccc([N+](=O)[O-])cc2)C1 (configuration not stated)	D3 antag -79
CCN(C[C@H]1N[C@@](CC)(C(=O)OC)[C@H]2C(=O)N(Cc3ccccc3)C(=O)[C@@H]12)C(=O)c1ccc(C)cc1	D3 ag 55
O=C(CC(c1ccccc1)c1cc(Br)ccc1O)NCCN1CCOCC1 (configuration not stated)	D3 antag inconclusive
Cc1ccc(C(=O)NNC(=O)CSc2nnc(-c3ccncc3)n2C)cc1	D3 antag -75
CC(=O)c1ccc(NC(=O)CN2CCC(C(=O)c3ccc(F)cc3)CC2)cc1	D3 antag inconclusive
Cc1cccc(CS(=O)(=O)Cc2ccc(C(=O)NCc3cccs3)o2)c1	D3 ag 32
O=c1oc2c3c(ccc2c2ccccc12)OCN(Cc1ccccc1Cl)C3	none (no result: D3 antag, B2AR arrestin, a7 integrin act)
Fc1ccc(CN2CC[C@H]3C=CCc4cccc(c43)C2)cc1	D3 antag -52.9
CC(=O)Nc1cccc(C(=O)NC2CCCc3c2cnn3-c2ccc(C(C)(C)C)cc2)c1 (configuration not stated)	D3 ag 33
CCOc1cc(C(=O)N2CCN(C/C=C/c3ccccc3)CC2)cc(OCC)c1OCC	none
O=C(COC(=O)Cn1cnc2ccccc21)Nc1cccc([N+](=O)[O-])c1	a7 integrin act 11µM
O=C(NCCc1c[nH]c2ccccc12)OCCCCOC(=O)NCCc1c[nH]c2ccccc12	D3 ag 60
COC(=O)c1cc(OC)c(OC)c(OC)c1NC(=O)c1ccc(S(=O)(=O)N(C)C)cc1	D3 antag -88.2
Cc1ccc(NS(=O)(=O)c2cc(-c3cnc(C4CC4)o3)ccc2C)cc1Cl	none (no result: D3 antag, B2AR arrestin, mIDH1 inhibitor, a7 integrin act)
CCN1CCN(C(=S)Nc2ccc(Cl)c(Cl)c2)CC1	D3 antag -50
Cc1cc(NC(=O)CSc2nc3c(C)c(C)ccc3cc2C)no1	a7 integrin act inconclusive
COc1ccc(C(=O)C=CNNC(=O)c2ccc(Cl)cc2)cc1	D3 antag -54

Screens: PubChem BioAssay, National Center for Advancing Translational Sciences (NCATS)
